# Source: PubChem BioAssay AID1626 (SRMLSC, 2009)
# The whole screen tested about 220,000 compounds, of which about 2,000 (0.91%) were called active. Inconclusive results (about 2%) are left out. No stated cut-off is given here; in the data, inconclusive means inhibition above about 80% without an active follow-up result; inactive means below that; test concentration not stated here. A selection follows. Potency and affinity values are given separately.
# Assay: M. tuberculosis H37Rv growth inhibitors, H37Rv strain (AID 1626);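 further: bacteria incubated seven days before Alamar blue readout; 0% = bacteria only wells and 100% = bacteria with antibiotic wells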
# Settings: active compounds read high, concentration not given here
row,SMILES,inhibition
1,Cn1nc(C(F)(F)F)c2cc(NC(=O)OCc3ccc(F)cc3)sc21,-0.24% (inactive)
2,COc1ccc(COC(=O)Nc2cc3c(C(F)(F)F)nn(C)c3s2)cc1,0.73% (inactive)
3,COc1ccc(CNC(=O)COC(=O)/C=C/c2ccc(Cl)cc2)cc1,2.04% (inactive)
4,COc1ccc(-c2nc(N)n(C(=O)c3ccccc3)n2)cc1,6.59% (inactive)
5,O=C(NC1CCCCCC1)c1ccc(=O)n(Cc2ccccc2)n1,-0.36% (inactive)
6,COC(=O)c1ccc2c(c1O)C(=O)c1ccccc1C2=O,1.91% (inactive)
7,CC(C)COC(=O)c1ccccc1C(=O)OCC(C)C,-10% (inactive)
8,CCOC(=O)c1c(C)oc2c1c(CN1CCN(CCO)CC1)c(O)c1ccccc12,3.65% (inactive)
9,O=C(CN1CC=C(c2ccccc2)CC1)NC(=O)NCc1ccco1,-3.79% (inactive)
10,COc1ccc(-c2cc3ccccc3n2CC(O)CN2CCN(CCO)CC2)cc1 (configuration not stated),4.8% (inactive)
11,O=C(c1ccco1)N1CCN(CC(O)Cn2c3ccccc3c3ccccc32)CC1 (configuration not stated),1.44% (inactive)
12,CCOc1ccc(CN2CCN(C(=O)c3ccccc3)CC2)cc1,0.42% (inactive)
13,Cc1ccc(OCC(O)Cn2c3ccccc3c3ccccc32)cc1 (configuration not stated),72.7% (inactive)
14,OC(COc1ccccc1)Cn1c2ccccc2c2ccccc21 (configuration not stated),41.6% (inactive)
15,COc1ccc(-c2cc3ccccc3n2CC(O)CN2CCCCC2)cc1 (configuration not stated),3% (inactive)
16,OC(CN1CCN(c2ccccc2)CC1)Cn1c2ccccc2c2ccccc21 (configuration not stated),11.9% (inactive)
17,Cc1ccc(OCC(O)CN2CCN(CC(O)COc3ccc(C)cc3)CC2)cc1 (configuration not stated),2.23% (inactive)
18,O=C(N/N=C/c1c(Cl)cccc1Cl)c1ccccc1F,65.5% (inactive)
19,O=C(CNc1ccccc1)NN=C1CCCC1,-7.1% (inactive)
20,COc1cccc(CNC(=O)CCC2CCCN(C(=O)c3cscn3)C2)c1 (configuration not stated),-1.29% (inactive)
21,CCOC(=O)N1CCN(C(=O)Nc2ccc(NC(=O)N3CCN(C(=O)OCC)CC3)cc2)CC1,-0.49% (inactive)

row,SMILES,inhibition
1,COc1ccccc1/C=C/C(=O)N1CCOCC1,-12.7% (inactive)
2,O=C(NCCCN1CCOCC1)/C(=C/c1ccc(F)cc1)NC(=O)c1ccccc1,-5.09% (inactive)
3,CC1(C)NC(=O)N(CC(=O)Nc2cc(S(=O)(=O)N3CCOCC3)ccc2N2CCOCC2)C1=O,0.65% (inactive)
4,C=CCNC(=O)NC(=O)COC(=O)[C@H](C)NS(=O)(=O)c1c(C)c(C)cc(C)c1C,0.16% (inactive)
5,COC(=O)c1ccc(Cn2cnc3c(cnn3-c3ccc(C)c(C)c3)c2=O)o1,-9.12% (inactive)
6,COc1ccc2c(c1)CCCN2C(N)=O,-8.08% (inactive)
7,C=CCn1c(SCc2csc(-c3ccc(Cl)cc3)n2)nnc1-c1ccccc1OC,7.93% (inactive)
8,C=CCn1c(SCC(=O)c2ccc(O)c(O)c2)nnc1-c1ccccc1OC,-2% (inactive)
9,COc1cc(NS(=O)(=O)c2ccc(NC(=O)NC3CCCCC3)cc2)nc(OC)n1,-5.16% (inactive)
10,Cc1cccc(C(=O)N2CCC(=O)N(C(COCc3cccc(Cl)c3)Cc3ccccc3)CC2)c1 (configuration not stated),-0.5% (inactive)
11,O=C(CCN1C(=O)C2CCCCC2C1=O)Nc1ccc(F)c(F)c1F (configuration not stated),-4.84% (inactive)
12,O=C(CCN1C(=O)C2CCCCC2C1=O)Nc1nc(-c2ccccc2)cs1 (configuration not stated),6.05% (inactive)
13,CCOC(=O)C1(CC2CCCCO2)CCN(C(=O)NCc2ccccc2)CC1 (configuration not stated),4.64% (inactive)
14,COc1ccc(-c2cc(C(F)(F)F)nc(N3CCOCC3)n2)cc1,-0.92% (inactive)
15,Nc1c(Cl)nc(-c2ccccc2)nc1Cl,0.39% (inactive)
16,c1ccc(-c2cnc(-c3ccccc3)nc2)cc1,-5.94% (inactive)
17,O=C(CCN1C(=O)C2C3C=CC(C3)C2C1=O)Nc1nccs1 (configuration not stated),-5.43% (inactive)
18,O=C1CNC(=S)N1CCc1ccc(Cl)cc1,-6.23% (inactive)
19,CCc1ccccc1NC(=O)CN(C)C(=O)CSc1nn(-c2ccc(F)cc2)c(=S)s1,-11.2% (inactive)
20,COc1ccc(-c2nc(C(F)(F)F)c(OC)o2)cc1OC,-0.95% (inactive)
21,O=C(C1CCN(Cc2ccc(F)cc2)CC1)N1CCN(C/C=C/c2ccccc2)CC1,5.92% (inactive)

row,SMILES,inhibition
1,O=C(Nc1ccc(F)cc1)N1CCN(C/C=C/c2ccccc2)CC1,-13% (inactive)
2,COCCNC(=O)CN(C)S(=O)(=O)c1ccc(Br)cc1,-4.89% (inactive)
3,Cc1cc(C(=O)c2ccc(Cl)cc2)c(NC(=O)CCl)s1,73.2% (inactive)
4,CCc1cc(C(=O)c2ccc(C)cc2)c(NC(=O)CCl)s1,76.6% (inactive)
5,O=C(CSc1nnc(-c2cccs2)o1)OCc1ccccc1,-0.9% (inactive)
6,COc1cc(-c2nnc(SCC(=O)c3ccc(C)cc3)o2)cc(OC)c1OC,2.03% (inactive)
7,O=C(CSc1nnc(-c2cccs2)o1)N1CCCCC1,1.5% (inactive)
8,O=C(CSc1nnc(-c2cccnc2)o1)OC1CCCCC1,-4.83% (inactive)
9,COc1ccc(-c2nnc(SCC(=O)N3CCOCC3)o2)cc1OC,-5.9% (inactive)
10,COc1ccc(-c2nnc(SCC(=O)N3CCCCC3)o2)cc1OC,5% (inactive)
11,COc1ccc(OC)c(C(=O)CSc2nnc(-c3ccc(OC)c(OC)c3)o2)c1,-6.09% (inactive)
12,COc1ccc(-c2nnc(SCC(=O)N3CCCC3)o2)cc1OC,-0.93% (inactive)
13,C=CCn1nnnc1-c1cc(Cl)cc(Cl)c1,2.4% (inactive)
14,CCCn1nc(C(=O)OCC(=O)c2c(N)n(C)c(=O)n(C)c2=O)c2ccccc2c1=O,5.18% (inactive)
15,N#Cc1c(/N=C/c2cccnc2)sc2c1CCCC2,2.15% (inactive)
16,O=C(CN1C(=O)c2ccccc2C1=O)Nc1cccc2cccnc12,7.46% (inactive)
17,CC1=CC(C)(C)N(C(=O)CSc2nncn2C)c2ccccc21,4.36% (inactive)
18,C=CCN(CC=C)S(=O)(=O)c1ccc(NC(=S)NC(=O)/C=C/c2cccc3ccccc23)cc1,2.67% (inactive)
19,CC(C)(C)OC(=O)NNC(=S)NCc1ccc(Cl)cc1,-13% (inactive)
20,CCc1ccc2[nH]c(=O)c(CN(Cc3ccccc3OC)C(=O)Nc3ccccc3OC)cc2c1,7.78% (inactive)
